Results reported in ChEMBL document CHEMBL1961873, “Compounds: GSK PKIS; Assays: Nanosyn kinase panel” (2012).

Tests used:
[1] = target: T1, Inhibitor of nuclear factor kappa-B kinase subunit epsilon (Homo sapiens) (UniProt Q14164); conditions: at 1 µM;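 also: reported values are averaged percent inhibition figures against human IKKε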
T1 sequence (whole entry): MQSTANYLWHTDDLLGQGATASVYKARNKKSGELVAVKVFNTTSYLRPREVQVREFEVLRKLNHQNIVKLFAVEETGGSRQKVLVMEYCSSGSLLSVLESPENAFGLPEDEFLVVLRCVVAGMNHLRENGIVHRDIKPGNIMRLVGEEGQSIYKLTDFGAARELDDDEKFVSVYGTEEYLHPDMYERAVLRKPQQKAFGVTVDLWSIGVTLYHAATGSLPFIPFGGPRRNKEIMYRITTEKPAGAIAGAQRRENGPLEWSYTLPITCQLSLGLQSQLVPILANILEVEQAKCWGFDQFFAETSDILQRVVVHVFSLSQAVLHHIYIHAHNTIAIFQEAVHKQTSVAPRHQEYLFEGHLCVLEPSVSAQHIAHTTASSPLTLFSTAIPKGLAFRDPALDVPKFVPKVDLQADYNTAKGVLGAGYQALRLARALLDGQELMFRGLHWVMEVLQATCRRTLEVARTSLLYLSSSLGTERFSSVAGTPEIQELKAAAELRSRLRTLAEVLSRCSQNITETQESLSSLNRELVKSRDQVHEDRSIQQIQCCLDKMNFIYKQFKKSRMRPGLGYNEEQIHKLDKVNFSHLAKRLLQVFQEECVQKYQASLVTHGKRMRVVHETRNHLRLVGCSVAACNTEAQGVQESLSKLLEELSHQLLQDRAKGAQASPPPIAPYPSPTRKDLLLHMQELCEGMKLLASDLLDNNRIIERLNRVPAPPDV

[2] = target: T2, Serine/threonine-protein kinase Nek1 (Homo sapiens) (UniProt Q96PY6); conditions: at 0.1 µM
T2 sequence (whole entry): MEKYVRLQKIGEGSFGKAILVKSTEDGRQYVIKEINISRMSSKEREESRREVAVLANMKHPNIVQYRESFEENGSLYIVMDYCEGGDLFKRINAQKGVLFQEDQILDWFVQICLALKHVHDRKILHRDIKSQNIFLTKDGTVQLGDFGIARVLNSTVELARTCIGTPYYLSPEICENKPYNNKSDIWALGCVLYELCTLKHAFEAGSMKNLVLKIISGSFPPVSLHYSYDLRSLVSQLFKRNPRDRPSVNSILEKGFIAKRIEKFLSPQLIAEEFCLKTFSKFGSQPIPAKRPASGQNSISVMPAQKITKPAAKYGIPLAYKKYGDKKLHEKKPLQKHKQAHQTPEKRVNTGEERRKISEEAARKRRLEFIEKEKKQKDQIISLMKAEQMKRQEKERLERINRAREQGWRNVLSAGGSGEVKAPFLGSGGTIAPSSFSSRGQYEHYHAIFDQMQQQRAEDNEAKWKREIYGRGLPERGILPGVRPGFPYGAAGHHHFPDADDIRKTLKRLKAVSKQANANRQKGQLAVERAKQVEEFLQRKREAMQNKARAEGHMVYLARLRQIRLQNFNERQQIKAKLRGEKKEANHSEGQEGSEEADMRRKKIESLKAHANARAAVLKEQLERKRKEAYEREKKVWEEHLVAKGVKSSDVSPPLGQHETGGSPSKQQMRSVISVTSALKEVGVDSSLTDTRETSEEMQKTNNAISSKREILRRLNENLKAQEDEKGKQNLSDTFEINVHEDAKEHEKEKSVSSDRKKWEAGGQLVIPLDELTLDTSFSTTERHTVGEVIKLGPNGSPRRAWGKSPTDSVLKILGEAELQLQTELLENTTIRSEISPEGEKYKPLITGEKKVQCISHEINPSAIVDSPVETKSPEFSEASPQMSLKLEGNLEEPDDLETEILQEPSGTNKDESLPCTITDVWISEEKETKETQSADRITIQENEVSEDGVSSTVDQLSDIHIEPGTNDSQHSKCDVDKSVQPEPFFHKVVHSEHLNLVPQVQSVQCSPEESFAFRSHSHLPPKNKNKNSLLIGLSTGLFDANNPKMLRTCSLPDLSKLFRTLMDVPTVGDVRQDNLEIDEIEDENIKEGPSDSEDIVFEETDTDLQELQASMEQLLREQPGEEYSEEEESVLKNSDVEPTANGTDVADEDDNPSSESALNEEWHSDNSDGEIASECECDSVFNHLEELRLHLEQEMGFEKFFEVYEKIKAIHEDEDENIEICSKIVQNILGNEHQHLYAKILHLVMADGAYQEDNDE

[3] = target: T2, Serine/threonine-protein kinase Nek1 (Homo sapiens); conditions: at 1 µM
[4] = target: T3, Serine/threonine-protein kinase Nek2 (Homo sapiens) (UniProt P51955); conditions: at 0.1 µM
T3 sequence (whole entry): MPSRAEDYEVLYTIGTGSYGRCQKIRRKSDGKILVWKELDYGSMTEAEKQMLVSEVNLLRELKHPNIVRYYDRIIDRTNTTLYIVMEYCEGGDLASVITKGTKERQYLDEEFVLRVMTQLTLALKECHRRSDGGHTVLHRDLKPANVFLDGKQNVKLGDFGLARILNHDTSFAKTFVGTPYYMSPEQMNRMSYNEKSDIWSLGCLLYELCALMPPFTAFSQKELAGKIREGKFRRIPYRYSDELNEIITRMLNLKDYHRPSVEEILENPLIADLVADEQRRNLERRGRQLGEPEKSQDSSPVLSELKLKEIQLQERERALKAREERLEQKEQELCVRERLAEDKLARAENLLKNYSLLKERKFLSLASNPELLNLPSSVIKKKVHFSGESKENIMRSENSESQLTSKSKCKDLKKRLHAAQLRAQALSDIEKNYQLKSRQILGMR

[5] = target: T3, Serine/threonine-protein kinase Nek2 (Homo sapiens); conditions: at 1 µM
[6] = target: Serine/threonine-protein kinase Nek6 (Homo sapiens) (UniProt Q9HC98); conditions: at 0.1 µM
[7] = target: Serine/threonine-protein kinase Nek6 (Homo sapiens) (UniProt Q9HC98); conditions: at 1 µM
[8] = target: Serine/threonine-protein kinase Nek7 (Homo sapiens) (UniProt Q8TDX7); conditions: at 0.1 µM
[9] = target: Serine/threonine-protein kinase Nek7 (Homo sapiens) (UniProt Q8TDX7); conditions: at 1 µM
[10] = target: T4, Serine/threonine-protein kinase Nek9 (Homo sapiens) (UniProt Q8TD19); conditions: at 0.1 µM
T4 sequence (whole entry): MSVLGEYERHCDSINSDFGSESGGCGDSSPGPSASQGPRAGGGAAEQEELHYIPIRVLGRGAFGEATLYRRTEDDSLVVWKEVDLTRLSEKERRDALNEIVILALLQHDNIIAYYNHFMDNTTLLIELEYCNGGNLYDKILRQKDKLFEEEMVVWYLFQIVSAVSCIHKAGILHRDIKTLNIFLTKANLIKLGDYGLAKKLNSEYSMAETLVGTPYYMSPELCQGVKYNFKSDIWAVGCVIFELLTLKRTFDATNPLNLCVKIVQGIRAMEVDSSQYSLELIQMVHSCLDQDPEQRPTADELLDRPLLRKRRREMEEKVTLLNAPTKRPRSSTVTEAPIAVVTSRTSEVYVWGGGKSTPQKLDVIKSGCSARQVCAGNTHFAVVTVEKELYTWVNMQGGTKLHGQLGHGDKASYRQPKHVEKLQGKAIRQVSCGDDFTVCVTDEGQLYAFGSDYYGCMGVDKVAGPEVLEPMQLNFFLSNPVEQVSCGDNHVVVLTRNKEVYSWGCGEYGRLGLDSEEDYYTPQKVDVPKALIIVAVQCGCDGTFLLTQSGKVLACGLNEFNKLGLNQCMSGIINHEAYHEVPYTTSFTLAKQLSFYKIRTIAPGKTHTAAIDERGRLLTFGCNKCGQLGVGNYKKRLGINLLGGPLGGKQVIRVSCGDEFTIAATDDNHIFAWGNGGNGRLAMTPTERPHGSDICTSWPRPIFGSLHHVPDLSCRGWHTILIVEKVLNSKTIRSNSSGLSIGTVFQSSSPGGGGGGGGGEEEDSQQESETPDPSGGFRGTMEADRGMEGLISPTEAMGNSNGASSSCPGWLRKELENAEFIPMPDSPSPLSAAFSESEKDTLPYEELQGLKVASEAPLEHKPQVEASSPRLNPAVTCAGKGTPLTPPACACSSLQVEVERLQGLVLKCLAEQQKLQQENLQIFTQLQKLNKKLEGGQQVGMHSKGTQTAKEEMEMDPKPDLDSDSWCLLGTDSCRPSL

[11] = target: T4, Serine/threonine-protein kinase Nek9 (Homo sapiens); conditions: at 1 µM
[12] = target: Serine/threonine-protein kinase PLK1 (Homo sapiens) (UniProt P53350); conditions: at 0.1 µM
[13] = target: Serine/threonine-protein kinase PLK1 (Homo sapiens) (UniProt P53350); conditions: at 1 µM
[14] = target: T5, Dual specificity protein kinase TTK (Homo sapiens) (UniProt P33981); conditions: at 0.1 µM
T5 sequence (whole entry): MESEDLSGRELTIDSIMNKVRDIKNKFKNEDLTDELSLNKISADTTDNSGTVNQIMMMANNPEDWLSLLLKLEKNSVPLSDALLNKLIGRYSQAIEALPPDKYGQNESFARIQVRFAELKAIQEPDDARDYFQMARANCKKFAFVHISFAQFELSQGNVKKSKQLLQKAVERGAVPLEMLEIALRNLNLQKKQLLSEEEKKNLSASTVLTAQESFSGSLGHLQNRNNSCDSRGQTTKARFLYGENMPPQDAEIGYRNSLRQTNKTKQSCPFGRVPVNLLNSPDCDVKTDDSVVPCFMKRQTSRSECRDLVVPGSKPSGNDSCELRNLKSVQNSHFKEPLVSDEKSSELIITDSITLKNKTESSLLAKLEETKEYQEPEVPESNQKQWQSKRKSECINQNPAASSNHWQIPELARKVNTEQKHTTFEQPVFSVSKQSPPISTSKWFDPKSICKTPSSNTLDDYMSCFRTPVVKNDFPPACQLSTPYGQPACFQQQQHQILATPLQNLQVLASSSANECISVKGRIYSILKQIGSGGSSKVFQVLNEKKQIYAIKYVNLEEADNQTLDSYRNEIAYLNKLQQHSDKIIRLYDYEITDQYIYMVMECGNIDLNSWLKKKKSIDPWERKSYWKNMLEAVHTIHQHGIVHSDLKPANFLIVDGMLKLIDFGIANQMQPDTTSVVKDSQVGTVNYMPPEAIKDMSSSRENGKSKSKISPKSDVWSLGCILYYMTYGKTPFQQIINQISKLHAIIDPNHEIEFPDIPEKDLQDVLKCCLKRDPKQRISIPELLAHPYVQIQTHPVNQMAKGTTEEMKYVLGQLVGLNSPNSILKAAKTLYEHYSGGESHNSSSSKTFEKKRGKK

[15] = tested on: T6, Receptor-type tyrosine-protein kinase FLT3 (Homo sapiens), P36888 [D835Y]; conditions: at 1 µM
T6 sequence (whole entry): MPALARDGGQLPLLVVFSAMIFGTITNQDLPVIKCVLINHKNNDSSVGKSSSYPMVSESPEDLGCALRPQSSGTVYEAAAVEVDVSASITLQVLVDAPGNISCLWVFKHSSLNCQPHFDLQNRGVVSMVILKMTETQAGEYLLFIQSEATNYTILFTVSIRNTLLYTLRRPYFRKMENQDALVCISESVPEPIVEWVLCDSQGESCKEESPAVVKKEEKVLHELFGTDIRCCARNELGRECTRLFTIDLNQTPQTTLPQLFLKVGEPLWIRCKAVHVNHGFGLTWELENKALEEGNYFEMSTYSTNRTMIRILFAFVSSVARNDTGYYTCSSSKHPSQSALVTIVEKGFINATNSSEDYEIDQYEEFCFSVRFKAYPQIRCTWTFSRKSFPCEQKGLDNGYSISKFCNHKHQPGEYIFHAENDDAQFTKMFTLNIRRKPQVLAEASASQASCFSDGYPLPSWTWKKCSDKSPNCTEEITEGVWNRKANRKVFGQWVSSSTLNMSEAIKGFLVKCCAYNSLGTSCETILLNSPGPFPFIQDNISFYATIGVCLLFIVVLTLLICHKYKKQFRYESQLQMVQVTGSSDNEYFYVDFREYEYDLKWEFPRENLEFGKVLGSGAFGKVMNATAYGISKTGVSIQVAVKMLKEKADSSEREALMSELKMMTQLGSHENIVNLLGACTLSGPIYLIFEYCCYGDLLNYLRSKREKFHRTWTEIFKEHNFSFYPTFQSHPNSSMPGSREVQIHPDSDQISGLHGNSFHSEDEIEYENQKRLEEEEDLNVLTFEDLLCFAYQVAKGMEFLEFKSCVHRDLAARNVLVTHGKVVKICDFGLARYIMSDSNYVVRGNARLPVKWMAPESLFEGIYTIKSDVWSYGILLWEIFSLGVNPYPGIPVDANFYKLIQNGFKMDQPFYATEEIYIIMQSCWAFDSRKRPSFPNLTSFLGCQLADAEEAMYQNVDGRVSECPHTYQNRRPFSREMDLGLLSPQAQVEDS

[16] = target: Vascular endothelial growth factor receptor 3 (Homo sapiens) (UniProt P35916); conditions: at 0.1 µM
[17] = target: Vascular endothelial growth factor receptor 3 (Homo sapiens) (UniProt P35916); conditions: at 1 µM
[18] = target: Macrophage colony-stimulating factor 1 receptor (Homo sapiens) (UniProt P07333); conditions: at 0.1 µM
[19] = target: Macrophage colony-stimulating factor 1 receptor (Homo sapiens) (UniProt P07333); conditions: at 1 µM
[20] = target: Tyrosine-protein kinase Fyn (Homo sapiens) (UniProt P06241); conditions: at 0.1 µM
Tyrosine-protein kinase Fyn (Homo sapiens), sequence (P06241 2-537 limits assumed): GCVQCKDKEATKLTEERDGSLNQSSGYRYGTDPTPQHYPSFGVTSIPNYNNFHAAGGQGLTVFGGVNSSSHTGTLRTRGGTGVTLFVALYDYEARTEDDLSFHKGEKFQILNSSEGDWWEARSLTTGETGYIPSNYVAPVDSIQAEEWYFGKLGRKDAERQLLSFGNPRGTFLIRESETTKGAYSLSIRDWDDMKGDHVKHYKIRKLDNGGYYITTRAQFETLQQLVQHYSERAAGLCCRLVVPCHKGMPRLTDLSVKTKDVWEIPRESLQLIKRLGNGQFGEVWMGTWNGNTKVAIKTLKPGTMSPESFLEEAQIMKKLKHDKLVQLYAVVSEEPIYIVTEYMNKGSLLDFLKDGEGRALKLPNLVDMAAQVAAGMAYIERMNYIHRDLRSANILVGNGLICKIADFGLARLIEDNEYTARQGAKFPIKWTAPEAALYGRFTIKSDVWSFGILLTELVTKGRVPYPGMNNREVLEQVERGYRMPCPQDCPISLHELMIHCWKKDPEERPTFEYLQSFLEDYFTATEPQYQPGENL

Macrophage colony-stimulating factor 1 receptor (Homo sapiens), sequence (P07333 whole entry): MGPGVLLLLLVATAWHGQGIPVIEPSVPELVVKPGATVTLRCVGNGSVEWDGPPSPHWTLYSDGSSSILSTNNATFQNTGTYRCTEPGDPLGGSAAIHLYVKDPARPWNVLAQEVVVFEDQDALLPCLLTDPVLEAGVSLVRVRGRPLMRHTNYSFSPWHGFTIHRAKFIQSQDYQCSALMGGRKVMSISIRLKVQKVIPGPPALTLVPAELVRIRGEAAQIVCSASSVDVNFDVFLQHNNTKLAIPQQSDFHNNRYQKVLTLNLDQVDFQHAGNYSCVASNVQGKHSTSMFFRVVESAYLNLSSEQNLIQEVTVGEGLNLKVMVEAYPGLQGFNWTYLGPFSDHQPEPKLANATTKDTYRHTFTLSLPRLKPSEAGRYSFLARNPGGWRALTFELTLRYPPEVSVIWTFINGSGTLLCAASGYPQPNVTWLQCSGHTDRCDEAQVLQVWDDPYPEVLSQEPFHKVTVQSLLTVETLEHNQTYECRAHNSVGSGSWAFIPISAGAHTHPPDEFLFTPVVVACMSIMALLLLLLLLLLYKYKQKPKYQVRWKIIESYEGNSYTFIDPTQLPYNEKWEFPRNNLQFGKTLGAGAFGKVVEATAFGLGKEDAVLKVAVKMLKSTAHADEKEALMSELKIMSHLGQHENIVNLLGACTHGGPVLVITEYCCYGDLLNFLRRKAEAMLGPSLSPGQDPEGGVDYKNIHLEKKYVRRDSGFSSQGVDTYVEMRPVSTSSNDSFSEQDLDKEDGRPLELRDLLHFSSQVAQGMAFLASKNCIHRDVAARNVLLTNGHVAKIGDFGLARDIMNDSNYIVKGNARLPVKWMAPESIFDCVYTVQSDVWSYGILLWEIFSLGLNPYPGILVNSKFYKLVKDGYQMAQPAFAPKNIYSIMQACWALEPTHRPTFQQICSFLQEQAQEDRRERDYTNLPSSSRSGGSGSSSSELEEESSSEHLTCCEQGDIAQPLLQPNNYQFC
Serine/threonine-protein kinase PLK1 (Homo sapiens), sequence (P53350 whole entry): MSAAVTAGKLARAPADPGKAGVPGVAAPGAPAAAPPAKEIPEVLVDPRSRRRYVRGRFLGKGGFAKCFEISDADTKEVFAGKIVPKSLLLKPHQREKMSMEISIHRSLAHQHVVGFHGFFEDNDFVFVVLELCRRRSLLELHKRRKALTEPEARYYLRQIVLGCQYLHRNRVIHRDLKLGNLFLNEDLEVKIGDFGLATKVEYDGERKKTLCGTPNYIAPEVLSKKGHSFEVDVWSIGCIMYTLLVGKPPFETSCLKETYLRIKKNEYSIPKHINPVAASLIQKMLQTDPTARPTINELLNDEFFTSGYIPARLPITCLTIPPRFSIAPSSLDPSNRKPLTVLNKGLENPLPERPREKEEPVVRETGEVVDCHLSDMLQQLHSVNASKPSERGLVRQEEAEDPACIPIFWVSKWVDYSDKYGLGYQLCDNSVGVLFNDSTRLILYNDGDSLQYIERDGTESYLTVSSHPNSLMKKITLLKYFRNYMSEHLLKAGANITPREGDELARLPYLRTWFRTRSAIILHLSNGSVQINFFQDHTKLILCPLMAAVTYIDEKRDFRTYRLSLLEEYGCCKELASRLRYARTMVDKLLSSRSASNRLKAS
Serine/threonine-protein kinase Nek7 (Homo sapiens), sequence (Q8TDX7 whole entry, looked up): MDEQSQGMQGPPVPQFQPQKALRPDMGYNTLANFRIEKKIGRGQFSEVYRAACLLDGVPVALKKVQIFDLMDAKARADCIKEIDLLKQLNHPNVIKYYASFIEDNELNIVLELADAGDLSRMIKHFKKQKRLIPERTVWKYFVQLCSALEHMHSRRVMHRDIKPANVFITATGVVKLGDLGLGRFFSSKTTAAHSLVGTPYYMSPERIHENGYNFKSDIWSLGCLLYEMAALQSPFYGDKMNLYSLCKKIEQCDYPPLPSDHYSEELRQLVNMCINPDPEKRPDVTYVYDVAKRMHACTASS
Serine/threonine-protein kinase Nek6 (Homo sapiens), sequence (Q9HC98 whole entry): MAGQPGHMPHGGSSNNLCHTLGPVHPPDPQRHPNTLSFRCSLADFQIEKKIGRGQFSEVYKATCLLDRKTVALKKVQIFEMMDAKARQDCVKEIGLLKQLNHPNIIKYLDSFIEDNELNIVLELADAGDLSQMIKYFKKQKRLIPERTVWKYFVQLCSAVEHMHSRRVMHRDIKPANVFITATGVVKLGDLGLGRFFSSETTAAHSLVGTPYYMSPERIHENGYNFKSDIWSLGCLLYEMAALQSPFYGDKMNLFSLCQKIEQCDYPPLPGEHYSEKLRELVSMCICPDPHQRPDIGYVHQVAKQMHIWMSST
Vascular endothelial growth factor receptor 3 (Homo sapiens), sequence (P35916 whole entry): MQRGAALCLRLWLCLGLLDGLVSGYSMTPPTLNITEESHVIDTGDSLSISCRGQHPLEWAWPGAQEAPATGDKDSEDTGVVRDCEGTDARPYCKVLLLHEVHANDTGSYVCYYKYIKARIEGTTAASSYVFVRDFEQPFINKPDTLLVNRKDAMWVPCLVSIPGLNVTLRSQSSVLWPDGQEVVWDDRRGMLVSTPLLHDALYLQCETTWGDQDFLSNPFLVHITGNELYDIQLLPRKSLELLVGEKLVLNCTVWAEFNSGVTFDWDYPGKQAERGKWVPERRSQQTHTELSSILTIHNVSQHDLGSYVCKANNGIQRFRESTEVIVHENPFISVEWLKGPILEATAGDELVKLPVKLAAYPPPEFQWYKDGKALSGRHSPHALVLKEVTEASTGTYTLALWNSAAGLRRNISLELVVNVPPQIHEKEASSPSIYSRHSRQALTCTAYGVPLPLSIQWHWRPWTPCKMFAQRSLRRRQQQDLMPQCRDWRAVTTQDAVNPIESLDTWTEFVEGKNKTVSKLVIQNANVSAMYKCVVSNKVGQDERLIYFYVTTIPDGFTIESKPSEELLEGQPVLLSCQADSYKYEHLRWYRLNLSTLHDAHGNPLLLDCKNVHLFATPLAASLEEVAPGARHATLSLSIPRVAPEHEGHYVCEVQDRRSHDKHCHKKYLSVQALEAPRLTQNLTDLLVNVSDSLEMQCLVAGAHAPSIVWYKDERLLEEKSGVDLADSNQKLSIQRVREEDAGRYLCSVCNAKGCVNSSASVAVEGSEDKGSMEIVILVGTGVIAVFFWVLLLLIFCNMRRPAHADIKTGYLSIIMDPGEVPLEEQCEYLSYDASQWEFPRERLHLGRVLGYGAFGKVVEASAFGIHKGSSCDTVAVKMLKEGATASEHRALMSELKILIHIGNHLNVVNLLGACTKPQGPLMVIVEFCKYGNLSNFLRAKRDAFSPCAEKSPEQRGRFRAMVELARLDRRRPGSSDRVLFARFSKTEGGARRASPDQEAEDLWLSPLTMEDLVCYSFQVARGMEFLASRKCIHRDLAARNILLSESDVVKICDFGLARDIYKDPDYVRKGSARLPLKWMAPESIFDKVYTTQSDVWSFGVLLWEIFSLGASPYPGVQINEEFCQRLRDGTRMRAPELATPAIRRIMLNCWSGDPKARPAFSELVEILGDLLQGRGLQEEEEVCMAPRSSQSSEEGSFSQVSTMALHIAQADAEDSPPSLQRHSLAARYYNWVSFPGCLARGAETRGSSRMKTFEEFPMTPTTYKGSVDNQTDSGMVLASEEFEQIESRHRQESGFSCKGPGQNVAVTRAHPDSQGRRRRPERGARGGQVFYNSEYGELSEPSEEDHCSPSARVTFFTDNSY

Compound | inhibition [1] [%] | inhibition [2] [%] | inhibition [3] [%] | inhibition [4] [%] | inhibition [5] [%] | inhibition [6] [%] | inhibition [7] [%] | inhibition [8] [%] | inhibition [9] [%] | inhibition [10] [%] | inhibition [11] [%] | inhibition [12] [%] | inhibition [13] [%] | inhibition [14] [%] | inhibition [15] [%] | inhibition [16] [%] | inhibition [17] [%] | inhibition [18] [%] | inhibition [19] [%] | inhibition [20] [%]
CC(=O)Nc1cccc(C#Cc2cncnc2Nc2ccc(OCc3cccc(F)c3)c(Cl)c2)c1 | -0.15 | 1.85 | 1.3 | 1.33 | 2.68 | 1.9 | 1.16 | 2.97 | 2.6 | 1.96 | 2.42 | 2.3 | 2.89 | 3.58 | -2.98 | 2.87 | 3.83 | 0.82 | 4.6 | 0.68
COc1cc(Nc2nccc(Nc3ccc4c(C)n[nH]c4c3)n2)cc(OC)c1OC | 12.9 | 1.89 | 7.77 | 0.97 | 0.41 | -1.67 | -0.68 | 3.64 | 2.17 | 0.16 | 5.56 | 2.28 | 4.34 | 2.57 | 87.2 | 78.8 | 106 | 79.3 | 94.1 | 44.9
CC(=O)NCc1cccc(C#Cc2cncnc2Nc2ccc(OCc3cccc(F)c3)c(Cl)c2)c1 | -1 | 0.64 | 1.25 | 0.96 | 0.7 | -1.02 | -2.65 | 4.09 | 2.44 | 0.38 | -3.77 | 1.79 | 1.35 | 8.83 | -1.12 | 2.27 | 3.6 | 1.13 | 0.82 | 1.08
